Shiga toxin inh: blocks Shiga toxin action in Vero cells | 9.2% of 290,000 active | Vero cells, Shiga toxin protein synthesis inhibition reporter | AID 2315 | inhibition, % at 38.7 µM; in the data active = inhibition mostly above about 28%, no sharp cut-off; inactive = mostly below about 43%; note: 0% is about no effect
CHX counter: counter-screen for Shiga toxin inhibitors: cycloheximide protein synthesis inhibition. max response, %. 12% of 300,000 active. cell reporter, cycloheximide protein synthesis inhibition counterscreen; in the data active = max response mostly above about 13%, no sharp cut-off; inactive = mostly below about 14%; note: read at 38.3 µM for the half of the compounds with a filed dose; 0% is about no effect
Pf growth 96h: P. falciparum growth inhibition at 96 hour, primary screen for plastid delayed-death inhibitors; P. falciparum luciferase reporter growth, 96 h; Potency, µM (highest dose often 28.7 µM), for the others: at the highest dose activity change, negative = inhibition, actives largely listed as inhibitors; 6.9% of 320,000 active; AID 504834; note: potency is the fitted concentration of half-maximal effect; % is set by controls: 0 for no effect and ±100 for the full control effect
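Readout is luminescence from an integrated firefly luciferase in P. falciparum. Red cells, 2% hematocrit and 0.05% parasitemia final, were cultured with compound through two parasite generations (96 hours) at 37 C, 5% CO2.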
AMA1-RON2 inh: inhibitors of Plasmodium falciparum AMA1-RON2 interaction; AlphaScreen AMA1-biotinylated RON2 peptide binding; Potency, µM (highest dose often 58.2 µM), for inactives: at the highest dose activity change, negative = inhibition, usual class: inhibitors; 0.2% of 360,000 active; AID 720542;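 note: potency is the fitted concentration of half-maximal effect; 0% = vehicle wells and -100% = peptide control; nearly all actives have a fitted effect of over 45% in size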
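AMA1 (3D7) with his tag at 25 nM final met compounds first, then biotinylated RON2 peptide at 25 nM; detection used donor plus acceptor beads, 10 µg/mL apiece, read by AlphaScreen after 30 min at room temperature.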
Pf growth 48h: P. falciparum growth inhibition at 48 hours (one generation); Potency, µM (titrated, usually from 28.7 µM), inactives show at the highest dose activity change, negative = inhibition, hits mostly inhibitors; 5.9% of 310,000 active; P. falciparum luciferase growth in erythrocytes, 48 h; note: potency is the fitted concentration of half-maximal effect; % is set by controls: 0 for no effect and ±100 for the full control effect
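Compounds are pin-transferred into medium, infected erythrocytes (2% hematocrit, 0.1% parasitemia final) are added, and plates sit one parasite generation at 37 C in 5% CO2. Detection reagent is then added and luminescence measured.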
SARS PLpro yeast-1: blocks SARS-CoV papain-like protease in a yeast assay | S. cerevisiae expressing SARS-CoV PLpro, growth rescue | Potency, µM (highest dose often 32.9 µM), inactives show at the top dose activity, positive = growth rescue, hits mostly activators | 0.19% of 330,000 active; calls by dose curve; note: potency is the fitted concentration of half-maximal effect; 0% is about no effect; nearly all actives have a fitted effect of over 55% in size
SARS PLpro yeast-2: Validates SARS-CoV PLpro inhibitor hits in yeast; 19% of 1,000 active; yeast expressing SARS-CoV PLpro, growth phenotype rescue; AID 652038; shares compounds with SARS PLpro yeast-1; calls only; call rule not given here
* = called active by the depositor; i = inactive; ? = inconclusive; / = no result shown; + = active, no number; [ ] = remark or other dose. The list is a sample of the results. Unless noted, calls come from the whole dose curve; as a rule, active = well fitted curve in the direction sought with a large enough effect; inconclusive = small, poorly fitted or top-dose-only effect, or another doubt; inactive = no such curve, though single readings can be large; an effect the other way counts as inactive or inconclusive.

SMILES | Shiga toxin inh | CHX counter | Pf growth 96h | AMA1-RON2 inh | Pf growth 48h | SARS PLpro yeast-1 | SARS PLpro yeast-2
O=C(NNC1=C(C(=O)C(F)(F)F)CCC1)c1cccc(O)c1 | 64* | 31* | 45% | 16% | 128% | 14µM* | i
O=C(Oc1c(Cl)cc(Cl)c2cccnc12)c1cccs1 | 20 | -2 | -32% | 68% | ? | / | ?
CC(OC(=O)CCCN=C1NS(=O)(=O)c2ccccc21)C(=O)Nc1ccccc1[N+](=O)[O-] (stereo not drawn) | / | / | -13% | -2% | -1% | -2% | /
Cc1cc2c(cc1S(=O)(=O)N1CCN(c3ccc(Cl)cc3)CC1)OCCN2C | -5 | -3 | -23% | ? | -19% | 0.89µM* | i
C=C(C)Cn1c(SCC(=O)N/N=C/c2c(O)ccc3ccccc23)nc2ccccc2c1=O | 12 | 5 | 0% | 37% | -1% | 10µM* | +
COc1ccc(/C(N)=N/OC(=O)c2cccc([N+](=O)[O-])c2C)cc1OC | -8 | -3 | 13µM* | -3% | / | ? | i
N#Cc1ccc(-c2nc3ccc(Br)cn3c2Cc2ccccc2)cc1 | / | / | / | -20% | / | / | /
CCn1c(O)c(/C=N/NC(=O)c2ccncc2)c(=O)n(CC)c1=S | -8 | -2 | -6% | 64% | -5% | ? | i
Cc1cc(C(=O)Nc2ccc(S(=O)(=O)N3CCOCC3)cc2)ccc1[N+](=O)[O-] | / | -1 | ? | -5% | ? | -5% | /
O=S(=O)(Cc1cnc(Cl)s1)c1ccccc1 | -1 | -2 | 12% | 3% | 4% | 13µM* | i
COc1ccc(NS(=O)(=O)c2c(C)cc(C)cc2C)cn1 | -21 | 4 | 12% | -11% | 14% | 2% | /
CNc1nc(-c2ccccc2)nnc1C(F)(F)F | 12 | 14 | 6% | -8% | 18% | -7% | /
CCC(=O)N(C)CCc1cc2c(c(OC)c1/C=N/NC(=O)c1ccccc1O)OCO2 | 35 | -2 | 23% | 24%[11.6 µM] | 27% | ? | +
COc1cc(CNCc2ccccn2)ccc1OCc1ccc(Cl)cc1 | 36 | 16 | -27% | -3% | ? | ? | i
O=C(N/N=C/c1cc2ccccc2nc1Cl)/C(=C/c1cccs1)NC(=O)c1ccccc1 | 1 | -4 | 6% | -17% | / | ? | i
CCCNC(=S)Nc1ccc(Oc2ccccc2)cc1 | -5 | 17 | -28% | 6% | / | -10% | /
CN(C)c1ccc(-c2nc3ccccn3c2/N=C/c2ccc(Br)cc2)cc1 | 80 | 46* | -54% | ? | ? | / | i
CC(C)OC(=O)NCCOC(=O)Nc1ccccc1Cl | 12 | 20 | 10% | 1% | 9% | 6% | /
Cc1ccccc1OCc1n[nH]c(=S)n1Cc1ccccc1 | -10 | -5 | ? | 58% | 1% | ? | ?
Cn1ncc2c(NNC(=O)c3ccc(Cl)cc3Cl)ncnc21 | -14 | 1 | 22% | 30% | 33% | ? | i
NC(=S)Nc1cccc2cccnc12 | 15 | 4 | ? | -3% | 7% | ? | i
COC(=O)c1ccsc1NC(=O)CN1CCN(c2ccc(F)cc2)CC1 | -19 | -2 | 13% | ? | ? | -4% | /
CCc1c(C)[nH]c2c1C(=O)[C@H](CN1CCOCC1)CC2 | / | / | -4%[12.8 µM] | / | -8%[12.8 µM] | / | /
Nc1ncnc2c1ncn2[C@@H]1O[C@H](C(=O)N[C@@H](CO)Cc2ccccc2)[C@@H](O)[C@H]1O | / | / | / | -9% | / | / | /
CCc1ccccc1NC(=O)Nc1cccc(F)c1 | 23 | 15 | 35%[1.15 µM] | -5% | 24% | -2% | /
SMILES | Shiga toxin inh | CHX counter | Pf growth 96h | AMA1-RON2 inh | Pf growth 48h | SARS PLpro yeast-1 | SARS PLpro yeast-2
Cc1ccc(C)c(N(CC(=O)NC(C)C)C(=O)CCC(=O)Nc2ccccn2)c1 | 15 | 2 | -29% | 15% | -12% | -5% | /
Cc1ccc(C(=O)N(c2ccccn2)C(C)c2ccco2)cc1 (stereo not drawn) | 31 | 12 | -1% | 0% | -1% | 3% | /
Cc1c(C(=O)Oc2ccc(F)cc2)sc2ncn(Cc3cccc(F)c3)c(=O)c12 | -2 | -4 | 11% | 1% | 3% | ? | i
O=C1ON(Cc2ccccc2)C(c2ccccc2)N1c1ccccc1 (stereo not drawn) | / | / | / | -4% | / | / | /
O=c1[nH]c(=O)n2c(c1-c1ccccc1)OC(CBr)C2 (stereo not drawn) | / | / | / | -10% | / | / | /
Cc1cc([N+](=O)[O-])nn1Cc1ccc(C(=O)N/N=C/c2ccc(O)cc2O)cc1 | -2 | -5 | -89% | 52% | ? | 3.2µM* | ?
CC(C)Cc1ccc(CN2CCCC(NC(=O)Cn3cnnn3)C2)cc1 (stereo not drawn) | 16 | 11 | ? | 0% | -7% | 11% | /
O=C(C[C@@H]1C/C=C\C[C@H](Cc2ccc(F)cc2)C(=O)OCCNC1=O)NCCO | / | / | / | 2% | / | -2% | /
CC(=O)N1N=C(c2ccccc2)CC1c1cccc([N+](=O)[O-])c1 (stereo not drawn) | / | -4 | -23% | -10% | ? | -2% | /
CCCCn1nc(C(=O)N2CCN(S(=O)(=O)c3ccccc3)CC2)c2ccccc2c1=O | / | / | ? | -5% | ? | 0% | /
Cc1ccc2[nH]cc(C(=O)CCl)c2c1 | -4 | 8 | -24% | 0% | ? | / | i
COc1ccc(-c2ccccc2)cc1NC(=O)c1cccs1 | -5 | 1 | -12% | -5% | 5% | -2% | /
NCCCC[C@H]1CNC(=S)N1CCCCC1CCCCC1 | -6 | 1 | 48% | -6% | 22% | 1% | /
Cc1ccc(S(=O)(=O)NC(=O)C2(C)CCN2C(=O)Cc2ccc(Cl)cc2Cl)nc1 (stereo not drawn) | / | / | / | 76% | / | / | /
CCn1cc(C(=O)O)c(=O)c2cc(F)c(N3CCN(S(=O)(=O)c4ccc(NC(=O)OC)cc4)CC3)cc21 | -5 | -4 | ? | 6% | 4.7µM* | ? | i
CC(=O)c1c(C)[nH]c(C(=O)OCC(=O)N(CC(C)C)C2CCS(=O)(=O)C2)c1C (stereo not drawn) | / | / | -2% | 1% | 0% | 1% | /
CCOc1ccc(-n2c(O)c(/C=N/NC(=O)C3COc4ccccc4O3)c3ccccc3c2=O)cc1 (stereo not drawn) | -9 | 5 | 69% | 85% | 14% | 11µM* | ?
CC(C)c1ccc(OCC(=O)NCc2ccccc2)cc1 | -4 | -3 | 8% | -4% | 14% | -8% | /
CN1CCN(CC(=O)NN(Cc2ccccc2)c2ccccc2)CC1 | 32 | -2 | 53% | -26% | 28% | -4% | /
O=C(NCC(c1ccco1)N1CCc2ccccc2C1)c1cccc(Br)c1 (stereo not drawn) | / | / | -7% | -1% | -14% | 1% | /
COc1ccc(-c2csc(NC(=O)CS(=O)(=O)c3ccc(F)cc3)n2)cc1OC | / | / | ? | 11% | ? | 3% | /

Screening data deposited in PubChem BioAssay by National Center for Advancing Translational Sciences (NCATS).
